PubChem BioAssay AID624330 (Southern Research Specialized Biocontainment Screening …, 2012)
About 2,100 (0.62%) of roughly 340,000 compounds were called active.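 The calls were made as follows: active = first-screen hits whose inhibition reached a set limit at any dose in the follow-up dose series; inconclusive = inhibition above the set first-screen limit but never retested; inactive = the rest.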 The list is a sample of the results. Results with a measured potency or affinity are listed apart.

molecular target: Rac GTPase-activating protein 1 (Homo sapiens) (UniProt Q9H0H5); experiment: MgcRacGAP GTPase-activating activity inhibitors, confirmation, biochemical, ADP Hunter fluorescence, primary and confirmatory (AID 624330); conditions: MgcRacGAP-stimulated Rac1 GTP hydrolysis, at 30 µM, hits give high values, GST-tagged Rac1 F28L mutant substrate;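 also: fluorescence reports GDP produced by GAP-driven GTP hydrolysis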
Sequence (Q9H0H5 whole entry, looked up): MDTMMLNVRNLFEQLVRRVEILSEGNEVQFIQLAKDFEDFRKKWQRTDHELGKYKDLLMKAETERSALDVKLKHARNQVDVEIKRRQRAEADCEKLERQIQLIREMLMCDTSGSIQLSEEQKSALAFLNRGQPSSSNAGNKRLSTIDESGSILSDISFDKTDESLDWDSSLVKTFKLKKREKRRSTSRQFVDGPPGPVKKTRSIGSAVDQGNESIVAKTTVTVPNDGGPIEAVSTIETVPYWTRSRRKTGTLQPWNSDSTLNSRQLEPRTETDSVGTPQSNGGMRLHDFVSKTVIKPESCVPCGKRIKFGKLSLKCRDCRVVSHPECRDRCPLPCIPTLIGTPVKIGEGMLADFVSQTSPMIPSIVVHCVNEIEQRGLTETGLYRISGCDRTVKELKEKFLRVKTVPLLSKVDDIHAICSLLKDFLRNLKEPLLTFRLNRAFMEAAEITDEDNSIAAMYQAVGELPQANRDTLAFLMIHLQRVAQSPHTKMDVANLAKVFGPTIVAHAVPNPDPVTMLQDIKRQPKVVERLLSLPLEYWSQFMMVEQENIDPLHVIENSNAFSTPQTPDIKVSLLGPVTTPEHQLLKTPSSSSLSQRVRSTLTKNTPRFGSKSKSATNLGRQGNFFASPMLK

inhibition, inactive:
Cc1n[nH]c(C)c1N1C(=O)c2cccc3cc(Br)cc(c23)C1=O 15.9%
O=C(N/N=C/c1ccccc1)c1ccc(-c2ccccc2)cc1 5.75%
O=C(N/N=C/c1ccc(F)cc1)c1ccccc1 5.65%
O=C(NCc1ccccc1)C1Cc2ccccc2CN1C(=O)c1ccco1 (configuration not stated) 6.98%
COc1cc(/C=N/O)cc(Br)c1OCc1ccc(Cl)cc1 0.88%
CCCCN(C(=O)Cn1nnc2ccccc21)C(C(=O)NCCOC)c1cccs1 (configuration not stated) 9.34%
O=[N+]([O-])c1ccc(O)c2cccnc12 5.34%
O=C(O)c1ccccc1Nc1ccc([N+](=O)[O-])c2nonc12 5.2%
CS(=O)(=O)c1ccc(C(=O)Nc2ccc(S(=O)(=O)N3CCCCC3)cc2)cc1 3.97%
O=c1[nH]c2cc([N+](=O)[O-])ccc2c2ccccc12 2.35%
Nc1nc2ccc([N+](=O)[O-])cc2[nH]1 0.04%
O=C1N(C2CCCC2)C[C@@H]2C[C@@H](c3cn[nH]c3-c3ccc(Cl)cc3)N3CCC[C@@]123 7.84%
COc1ccc(CN2C3CCC2CC(NC(=O)c2cc(OC)c(OC)c(OC)c2)C3)cc1 (configuration not stated) 9.16%
Cc1ccc(S(=O)(=O)N(C)CC(=O)Nc2ncccc2C)cc1 -0.45%
CCCNC(=S)N1CC2(C)CN(C(=O)C(=O)OC)CC(C)(C1)C2=O 2.02%
CC(=O)N(c1ccccc1)c1nnc(-c2cnc(C)cn2)s1 -6.48%
CC(=O)Oc1ccc2c3c(c(=O)oc2c1C)CCCC3 4.5%
Cc1c(O)ccc2c3c(c(=O)oc12)CCC(C)C3 (configuration not stated) 29.3%
CCOC(=O)CSc1nc2c(sc(=S)n2-c2ccccc2OC)c(=O)n1-c1ccccc1OC 3.56%
COc1ccc(CCN(C)CC(O)COc2ccc(C(C)=O)cc2OC)cc1OC (configuration not stated) 16.6%
COc1cc(C(C)=O)ccc1OCC(O)CNCC(O)c1ccccc1 (configuration not stated) 20.6%
CC(=O)Nc1ccc(CN2CCCC(CCC(=O)NCc3ccccc3F)C2)cc1 (configuration not stated) 3.48%
CCN1CCN(CCNC(=O)C2CCCN(Cc3nc(-c4cccc(Cl)c4)oc3C)C2)CC1 (configuration not stated) 5.46%
O=C(c1cccs1)N1CCN(Cc2cccnc2)CC1 30.4%
O=C(c1cccc(Cl)c1)N1CCN(Cc2ccc3c(c2)OCO3)CC1 7.04%
O=C(c1cccc(C(=O)N2CCN(Cc3ccccc3)CC2)c1)N1CCN(Cc2ccccc2)CC1 9.35%
O=C(c1cccs1)N1CCN(Cc2ccccc2)CC1 7.61%
CCSc1nnc(-c2cccc(S(=O)(=O)N(C)C)c2)n1-c1cc(OC)ccc1OC 1.21%
Cc1ccc(OCCCC(=O)N(C)CC(=O)Nc2ccccc2Cl)cc1 2.87%
CC(C)[C@H](NC(=O)c1ccco1)C(=O)Nc1ccc(N2CCCCCC2)cc1 9.75%
O=C(c1ccccc1)c1c[nH]c(C(=O)NCc2cccnc2)c1 -1.95%
COc1ccc2c(c1)CCc1c(C(=O)N(C)c3ccccc3)noc1-2 7.96%
Cc1sccc1/C=N/NC(=O)c1ccco1 3.82%
Cc1ccsc1/C=C(\C#N)C(=O)NCc1ccco1 2.06%
CC(=O)Oc1ccc(C(=O)Cc2ccc3ccccc3n2)c(O)c1C -0.13%
Cc1c(O)ccc(/C(Cc2ccc3ccccc3n2)=N\N)c1O 14.8%
O=C(NCC1CCCO1)c1cnn2c(C(F)F)cc(C3CC3)nc12 (configuration not stated) -0.05%
CCC(CO)Oc1cc(NCc2cccc(F)c2)c2ncn(C(C)C)c2c1 (configuration not stated) 6.74%
COc1cc(/C=C/C(=O)OCC(=O)N2CCCCCC2)ccc1OCC#N 3.21%
Nc1ccccc1N1CCN(C(=O)c2ccccc2)CC1 12.8%
COc1ccc(OCc2cc(C(=O)NC(C)c3nc(C)cs3)no2)c(Cl)c1 (configuration not stated) 7.35%
Brc1ccc(-c2ccccc2)cc1 1.25%
Oc1c(Br)cc(C2N=C(c3ccccc3)NO2)cc1Br (configuration not stated) -1.87%
C/C(=N\NC(=O)CNC(=O)c1ccccc1F)c1ccco1 2.16%
COc1ccc(NC(=O)COC(=O)CNC(=O)c2cccs2)cc1Cl 2.23%
Cc1ccc(NC(=O)COC(=O)CCC(=O)c2cccs2)cc1 6.66%
CC(=O)c1ccc(NC(=O)COC(=O)Cc2ccsc2)cc1 8.16%
O=C(COC(=O)CNC(=O)c1cccs1)Nc1ccccc1C(F)(F)F 8.33%
CCOc1ccc(NC(=O)COC(=O)Cc2ccsc2)cc1 2.81%
CN(CC(=O)Nc1cc(Cl)cc(Cl)c1)Cc1cccs1 3.5%
CCN(CC)c1ccc(NC(=O)COC(=O)c2cccs2)cc1 21.8%
CCCOC(=O)c1ccc(NC(=O)CN(C)Cc2cccs2)cc1 10.3%
CCCCC[C@H]1CN(Cc2ccccc2)C(=O)[C@@H]1CC(=O)NCc1ccccc1 8.29%
Cc1cccc(OCC(=O)Nc2nnc(S(=O)(=O)N3CCCCCC3)s2)c1 9.88%
Cc1[nH]c(C)c(S(=O)(=O)NCc2ccco2)c1C(=O)N1CCCCC1 16.2%
COc1ccccc1NC(=O)c1ccc[n+]([O-])c1 4.42%
Cc1cc(F)ccc1S(=O)(=O)Nc1ncnc2sccc12 -6.18%
COc1ccc(CNC(=O)O[C@@H]2C[C@H]3C(=O)N(c4ccccc4)C(=O)[C@H]3[C@@]3(CN(S(=O)(=O)c4ccc(C)cc4)C[C@H]3C)[C@@H]2O)cc1OC 13.3%
Cc1cn([C@@H](CCCCNC(=O)OC(C)(C)C)C(=O)NCCCCCCCCCCC(=O)N2CCN(C(=O)OC(C)(C)C)CC2)nn1 3.56%
CCN(CC)c1ccc(NC(=O)COC(=O)CSc2ccc(Br)cc2C)cc1 7.43%
Cc1ccccc1SCC(=O)OCC(=O)NCCNC(=O)COC(=O)CSc1ccccc1C 2.21%
O=C(Cn1ccc(C(F)(F)F)n1)N=Nc1c(O)[nH]c2ccccc12 4.76%
CCc1ccc(S(=O)(=O)NCCc2cn3cccc(C)c3n2)s1 4.85%
Oc1c(C=Nc2ccc(Cl)cn2)sc2ccccc12 8.33%
O=[N+]([O-])c1ccc(O)c(N=Cc2sc3ccccc3c2O)c1 27.9%
Cc1ccc(O)c(N=Cc2ccc(C)s2)c1 -11.5%
COc1ccc(N=Cc2sc3ccccc3c2Cl)cc1 11%
CN(C)C(=O)CSc1nc(-c2ccccc2)c(-c2ccccc2)o1 2.82%
COc1ccc(OC(=O)c2ccc(OC)c(S(=O)(=O)N3CCOCC3)c2)cc1 22.8%
O=C(Nc1ccc2c(c1)OCCO2)c1ccc(Br)c(S(=O)(=O)N2CCOCC2)c1 -4.87%
COc1ccc(C(=O)Oc2ccc3c(c2)OCO3)cc1OC 7.69%
O=C(Oc1ccc(OC(=O)c2ccncc2)cc1)c1ccncc1 5.17%
COc1ccc(CCN2C(=O)c3ccccc3NC2c2cc(Cl)c(O)c(OC)c2)cc1 (configuration not stated) 7.25%
COC(=O)c1c(NC(=O)CC2SC(N)=NC2=O)sc(C)c1C (configuration not stated) -4.36%
Nc1cc2c(cc1Cl)N(Cc1ccccc1)C(=O)CO2 4.01%
Cc1cc2c(NCC(C)O)ncnc2s1 (configuration not stated) 8.37%
CSCC(=O)N1CCCC(N2CCN(c3ccc(F)cc3)CC2)C1 (configuration not stated) 15.7%
Cc1ccccc1OCC(=O)Nc1ccc(N2CCN(C(=O)c3ccco3)CC2)cc1 10.3%
COc1ccc(CCNC(=O)COC(=O)c2cc(OC)c(OC)cc2OC)cc1OC 7.3%
C=CCOc1ccc(Cl)cc1CNCCCN1CCOCC1 1.5%
C=CCc1cc(C)ccc1OCCOCCn1ccnc1 15.9%
C=CCc1cc(Cl)ccc1OCCCn1ccnc1 19.6%
C=CCc1cc(Cl)ccc1OCCNCCOC 10.8%
C=CCc1cc(C)ccc1OCCn1ccnc1 17.7%
C=CCc1ccccc1OCCn1ccnc1 9.27%
C=CCc1cc(Cl)ccc1OCCCNC(C)C 23.5%
C=CCc1cc(Cl)ccc1OCCOCCN(C)C 22%
COc1ccc(NC(=O)N2CCN(S(=O)(=O)c3ccc(F)cc3)CC2)c(OC)c1 7.35%
CCCCCCCNC(=O)C1(CC2CC(c3ccc(Cl)cc3)=NO2)CCN(C(=O)CCCCCBr)CC1 (configuration not stated) 3.79%
COc1ccc2cc(CN(CC3COCCO3)S(=O)(=O)c3ccccc3)c(=O)[nH]c2c1 (configuration not stated) -14.3%
Cc1onc(-c2ccccc2)c1C(=O)N/N=C/c1ccco1 4.91%
N#Cc1ccc(NC(=O)Cn2c3[n+](c4ccc(C(F)(F)F)cc42)CCCCC3)cc1 -1.69%
CNc1nc(-c2ccc3c(c2)CCN3C(=O)c2ccccc2C)cs1 10.3%
COc1ccc(-c2cc(C(=O)Nc3cccnc3Cl)no2)cc1 9.21%
C=CCn1ccc2c([N+](=O)[O-])cccc2c1=O 8.97%
COCCNC(=O)c1ccccc1NC(=O)c1ccccc1N(C)S(=O)(=O)c1ccc(C)cc1 3.63%
CC1CCCN(C(=O)c2cc(S(=O)(=O)N3CCCCC3)c[nH]2)C1 (configuration not stated) -0.16%
